pS6 MEF inh = reduces mTORC1 signaling in Tsc2 and p53 null MEF cells; Tsc2-/- p53-/- MEF, phospho-rpS6 immunofluorescence/PI, 24 h; Potency, µM (titrated, usually from 38.3 µM), without a hit: at the highest dose activity change, negative = inhibition, usual class: inhibitors; actives 0.78% (n = 44,000);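 note: plate controls were DMSO for no effect and rapamycin for full effect; nearly all actives have a fitted effect of over 50% in size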
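Readout is phospho-S6 Alexa 488 signal normalized to PI per well, reported as % active cells with thresholds set from rapamycin (7.5 nM) and DMSO controls. Cells: Tsc2-/-, p53-/- MEFs, 24 hrs compound at 37 C; PI cell number serves as viability.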
p53null 32C kill = p53 null cell cytotoxicity, permissive temperature | H1299-neo p53 null cells, ATP luminescence, 24 h, 32C | Potency, µM (highest dose often 46.1 µM), without a hit: at the highest dose activity change, negative = cytotoxicity, hits mostly cytotoxic | actives 0.62% (n = 55,000) | AID 903;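 note: 0% = DMSO only and -100% = full killing by 100 µM tamoxifen; nearly all actives have a fitted effect of over 55% in size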
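Overnight 37C seeding (600 cells/well) of H1299-neo preceded a 24 hr, 32C exposure to compounds up to 46 uM. ATP levels, read by luminescence after 20 min at RT, indicated surviving cells.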
PMP22 txn = modulators of PMP22 gene transcription in S16 Schwann cells. S16 Pmp22-F2sN Schwann cells, FLuc/NLuc coincidence luminescence, 24 h. Potency, µM (series often up to 57.5 µM), inactives show at the top dose activity change, negative = inhibition, hits mostly inhibitors. AID 1508649. actives 2% (n = 43,000); active = clear falling dose curves in both reporters; inconclusive = both reporters move, but less clearly or upward; inactive = either reporter flat; the % is the NLuc reporter signal
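S16 Schwann cells carrying FLuc/NLuc coincidence reporter in the Pmp22 3' UTR treated with compound 24 h at 37C; FLuc then NLuc luminescence read sequentially by dual-luciferase reagents.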
OvCa metastasis = inhibitors of ovarian cancer cell adhesion and invasion in omental model; SKOV3ip1-GFP adhesion/invasion on 3D omental model, fluorescence; AID 1963576; Potency, µM (doses to about 45.8 µM), inactives show at the highest dose activity change, negative = inhibition, actives largely listed as inhibitors; actives 0.1% (n = 46,000);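 note: plate controls were DMSO wells for no effect and tomatine positive control wells for full effect; nearly all actives have a fitted effect of over 65% in size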
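A 3D layer of primary human omental fibroblasts, mesothelial cells, fibronectin and collagen I, grown 48 hr, received SKOV3ip1-GFP cells in serum-free medium plus compounds at 0.36-46 umol/L. After 2 hr RT and 16 hr 37 C, fixed adherent GFP cells were counted; normalized to DMSO and tomatine.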
p53null 39C kill = kills p53 null cells at the nonpermissive temperature | H1299 p53-null (neo) cells, 39C, ATPlite viability, 24 h | actives 0.97% (n = 55,000) | Potency, µM (doses to about 46.1 µM), for inactives: top-dose activity, negative = cell killing, usual class: cytotoxic;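 note: 0% = DMSO only and -100% = full killing by 100 µM tamoxifen; nearly all actives have a fitted effect of over 50% in size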
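Cells seeded at 600/well, 37C overnight. Compound added (up to 46 uM), plates shifted to 39C for 24 hr. ATPlite added, luminescence read after 20 min at room temperature.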
S16 F2sN tox = cytotoxicity in S16 Pmp22-F2sN Schwann cells; S16 Pmp22-F2sN Schwann cells viability, CellTiter-Glo, 24 h; Potency, µM (highest dose often 57.5 µM), for inactives: at the top dose activity change, negative = cytotoxicity, usual class: cytotoxic; actives 0.48% (n = 43,000); AID 1508642; note: nearly all actives have a fitted effect of over 65% in size
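Viability was measured by CellTiter-Glo luminescence (15 min, room temperature). This followed 24 h at 37 °C of compound exposure (23 nL pin transfer) in S16 Pmp22-F2sN Schwann cells, 500-1,000 per well.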
* = called active by the depositor. Most compounds without a hit are left out; they make up all but 3.1% or so of the library. Unless noted, calls come from the whole dose curve; as a rule, active = well fitted curve in the direction sought with a large enough effect; inconclusive = small, poorly fitted or top-dose-only effect, or another doubt; inactive = no such curve, though single readings can be large; an effect the other way counts as inactive or inconclusive. Unless noted, % is set by controls: 0 for no effect and ±100 for the full control effect; potency is the fitted concentration of half-maximal effect.

`COc1ccccc1-c1cc(C(=O)Nc2cc(OC)c(OC)c(OC)c2)no1` gave pS6 MEF inh inconclusive, p53null 32C kill 9%, PMP22 txn 3.8µM*, OvCa metastasis -26%, p53null 39C kill -18% and S16 F2sN tox inconclusive.
For CCOc1ccc(NC(=O)c2ccccc2O)cc1 the results were p53null 32C kill 7.1µM* and p53null 39C kill 7.9µM*.
`NC(=O)c1ncn([C@@H]2O[C@H](CO)[C@@H](O)[C@@H]2O)n1` gave OvCa metastasis -12%.
Fc1ccc(C2=CC(c3ccc(F)cc3)n3c(nc4ccccc43)N2)cc1 (stereo not given) was read as pS6 MEF inh -2%, p53null 32C kill 13µM*, PMP22 txn inconclusive, OvCa metastasis inactive, p53null 39C kill 10µM* and S16 F2sN tox 1%.
Screening CCN(CC)S(=O)(=O)c1ccc2c(c1)c(=O)c(C(=O)NCc1ccccc1Cl)cn2C returned pS6 MEF inh -8%, p53null 32C kill inconclusive, PMP22 txn inconclusive, OvCa metastasis inactive, p53null 39C kill 5µM* and S16 F2sN tox -28%.
C[C@]12CC[C@@H]3c4ccc(O)cc4CC[C@H]3[C@H]1[C@@H](O)[C@@H](O)[C@H]2O was read as OvCa metastasis 7%.
For CCCC1=Nc2cc(C(=O)NCc3ccccc3)ccc2Sc2ccccc21 the results were pS6 MEF inh inconclusive, p53null 32C kill 18%, PMP22 txn 12µM*, OvCa metastasis inconclusive, p53null 39C kill 13% and S16 F2sN tox inconclusive.
Screening Cc1[nH]c(C=C2C(=O)Nc3ccc(S(=O)(=O)Cc4c(Cl)cccc4Cl)cc32)c(C)c1C(=O)N1CCC[C@H]1CN1CCCC1 returned OvCa metastasis 5%.
`Cc1ccc(-c2nc(Cn3c(SCc4ccc(F)cc4)nc4cccnc43)c(C)o2)cc1` gave pS6 MEF inh -8%, p53null 32C kill -1%, PMP22 txn 7.4µM*, OvCa metastasis -22%, p53null 39C kill -14% and S16 F2sN tox -18%.
Cc1oc2ccc(O)c(CN3CCCC(C)C3)c2c1C(=O)Nc1ccccc1 (stereo not given) was read as pS6 MEF inh 15µM*, p53null 32C kill -3%, PMP22 txn -19%, OvCa metastasis 3%, p53null 39C kill -15% and S16 F2sN tox -3%.
For CCC(C)Cn1c(/C=C/c2ccccc2)nc2ccccc21 (stereo not given) the results were pS6 MEF inh -22%, p53null 32C kill inconclusive, PMP22 txn inconclusive, OvCa metastasis -4%, p53null 39C kill 10µM* and S16 F2sN tox -21%.
For CCC1=Nc2cc(C(=O)NC3CCCC3)ccc2Sc2ccc(Cl)cc21 the results were pS6 MEF inh inconclusive, p53null 32C kill 20%, PMP22 txn 8.4µM*, OvCa metastasis 2%, p53null 39C kill 30% and S16 F2sN tox inconclusive.
For COC(=O)[C@]12CCC(C)(C)C[C@@H]1[C@@H]1C(=O)C=C3[C@@]4(C)C=C(C#N)C(=O)C(C)(C)[C@@H]4CC[C@@]3(C)[C@]1(C)CC2 the results were OvCa metastasis 2.3µM*.
CCOc1ccccc1N1CC(c2nc3ccccc3n2CCOc2ccc(C(C)(C)C)cc2)CC1=O (stereo not given) was read as pS6 MEF inh inconclusive, p53null 32C kill inconclusive, PMP22 txn -21%, OvCa metastasis -8%, p53null 39C kill 20µM* and S16 F2sN tox 13%.
For CCOc1ccccc1OCCNC(C)Cc1ccc(OC)c(S(N)(=O)=O)c1 (stereo not given) the results were OvCa metastasis 12%.
Screening CSc1cccc(-n2nnc(-c3nsc(NC(=O)c4cccs4)n3)c2C)c1 returned pS6 MEF inh -1%, p53null 32C kill -6%, PMP22 txn -38%, OvCa metastasis -3%, p53null 39C kill inconclusive and S16 F2sN tox -14%.
For CCOC(=O)c1ccc(N2C(=O)c3n[nH]c(-c4cccs4)c3C2c2cccc(F)c2)cc1 (stereo not given) the results were pS6 MEF inh 18µM*, p53null 32C kill 89%, PMP22 txn inconclusive, OvCa metastasis inconclusive, p53null 39C kill inconclusive and S16 F2sN tox -17%.
Screening Fc1ccc(Cc2cn3cc(-c4ccccc4)nc3s2)cc1 returned pS6 MEF inh 2%, p53null 32C kill 4.5µM*, PMP22 txn -21%, OvCa metastasis inactive, p53null 39C kill 2µM* and S16 F2sN tox 15%.
For O=S(=O)(c1ccccc1)c1nc(-c2cccs2)oc1N1CCCCC1 the results were pS6 MEF inh -6%, p53null 32C kill -1%, PMP22 txn inconclusive, OvCa metastasis inactive, p53null 39C kill -9% and S16 F2sN tox -19%.
For O=C(NCCN1CCCCC1)c1ccc(Cn2c(SCc3ccccc3)nc3cccnc32)cc1 the results were pS6 MEF inh -6%, p53null 32C kill 16µM*, PMP22 txn -13%, OvCa metastasis inconclusive, p53null 39C kill 13µM* and S16 F2sN tox inconclusive.
For CCn1c(=O)n(CC)c2cc(N3CCCCC3)c(NC(=O)Nc3cc(C)cc(C)c3)cc21 the results were pS6 MEF inh -12%, p53null 32C kill 20%, PMP22 txn -30%, OvCa metastasis 4%, p53null 39C kill 26% and S16 F2sN tox -1%.
Screening CCOC(=O)c1ccc(N2C(=O)c3n[nH]c(-c4ccco4)c3C2c2ccc(OCC)cc2)cc1 (stereo not given) returned pS6 MEF inh 13µM*, p53null 32C kill 32%, PMP22 txn inconclusive, OvCa metastasis inconclusive, p53null 39C kill 40% and S16 F2sN tox inconclusive.
Screening COC(=O)c1sc2ccccc2c1S(=O)(=O)N1CCN(c2ccc(C(C)=O)cc2)CC1 returned pS6 MEF inh -16%, p53null 32C kill -9%, PMP22 txn -32%, OvCa metastasis -6%, p53null 39C kill -12% and S16 F2sN tox -2%.
For Cc1ccc(NC(=O)c2c(C)oc3ccc(O)c(CN(C)Cc4ccccc4)c23)c(C)c1 the results were pS6 MEF inh 15µM*, p53null 32C kill -8%, PMP22 txn inconclusive, OvCa metastasis inconclusive, p53null 39C kill 12% and S16 F2sN tox -27%.
CC(=O)Nc1ccc(NC(=O)c2nc(SCc3ccccc3C)ncc2Cl)cc1 was read as pS6 MEF inh -6%, p53null 32C kill -10%, PMP22 txn inconclusive, OvCa metastasis -9%, p53null 39C kill -6% and S16 F2sN tox 6%.
Cc1cc(C=c2sc3nc4ccccc4n3c2=O)c(C)n1-c1ccccc1 was read as OvCa metastasis -27%.

Screening results deposited in PubChem by National Center for Advancing Translational Sciences (NCATS).
